Screening results from PubChem.
Shown are actives, neighbours in structure and some others; about 3.4% of the full set was active somewhere.
FBW7 activator: activators of human E3 ligase FBW7 | AlphaScreen FBW7–phospho-cyclin E peptide binding, activator screen | Q969H0 | normalized activity (activation), % at 26.1 µM | 650,000 tested, 0.13% active; in the data active means normalized activity above about 1.9%;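 further: purified mutant Fbw7 with reduced substrate affinity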
MITF primary: inhibitors of human MITF. 650,000 tested, 0.91% active. AlphaScreen MITF homodimerization, bead proximity signal. AID 1259374. inhibition, % at 2.6 µM; in the data active means inhibition above about 50%;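 further: 0% = vehicle wells with protein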
Target sequence (O75030 whole entry, looked up): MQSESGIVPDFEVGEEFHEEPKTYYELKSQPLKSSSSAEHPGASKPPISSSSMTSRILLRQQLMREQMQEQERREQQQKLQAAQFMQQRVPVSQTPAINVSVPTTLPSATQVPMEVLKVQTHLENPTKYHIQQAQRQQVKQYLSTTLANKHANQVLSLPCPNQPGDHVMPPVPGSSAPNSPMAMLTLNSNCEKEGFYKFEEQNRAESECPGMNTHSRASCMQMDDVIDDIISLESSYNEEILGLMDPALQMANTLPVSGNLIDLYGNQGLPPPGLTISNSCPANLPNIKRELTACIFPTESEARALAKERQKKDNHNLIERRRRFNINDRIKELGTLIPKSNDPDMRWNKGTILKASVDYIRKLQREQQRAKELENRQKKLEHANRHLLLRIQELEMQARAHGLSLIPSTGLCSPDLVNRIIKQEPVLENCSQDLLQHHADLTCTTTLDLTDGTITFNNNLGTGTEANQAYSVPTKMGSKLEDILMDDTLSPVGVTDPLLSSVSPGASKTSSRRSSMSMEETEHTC
GPR151 ag: human GPR151 activation. Q8TDV0. PathHunter beta-arrestin GPR151 cells, luminescence. activation, % at 11.2 µM. 650,000 tested, 1% active. AID 1508602; in the data active means activation above about 4.9%;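 further: 0% = median of compound wells and 100% = cells with positive control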
TEAD-YAP block: TEAD-YAP interaction inhibition; 640,000 tested, 1.4% active; inhibition, % at 9.12 µM; AID 1259422; HEK-TIYL cells, TEAD-Gal4/YAP UAS-luciferase luminescence; in the data active means inhibition above about 32%;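 further: 0% = median of test compound wells and 100% = reference inhibitor wells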
MITF inh conf: confirmation of human MITF inhibitors | shares compounds with MITF primary | AlphaScreen MITF homodimerization, biotin/His-MITF beads | inhibition, % at 2.6 µM | 4,700 tested, 16% active | AID 1259372;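 active means inhibition above a cutoff derived from the DMSO control wells, cut at about 28% in these data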;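 further: 0% = MITF dimer wells with DMSO only; inhibitors lower the bead chemiluminescence by keeping MITF from dimerizing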
AS interf DR: optically interferes with AlphaScreen signal in dose response; shares compounds with MITF primary; AlphaScreen optical interference counterscreen, cell-free; IC50, µM; 480 tested, 6% active; call rule not given here
AlphaScreen intf2: optically interferes with AlphaScreen signal; 4,700 tested, 7.6% active; shares compounds with MITF primary; LysRS AlphaScreen counterscreen, signal interference, triplicate; inhibition, % at 2.6 µM;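 active means inhibition above a cutoff derived from the DMSO control wells, cut at about 30% in these data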
* = called active by the depositor; x = no result shown.

SMILES	FBW7 activator	MITF primary	GPR151 ag	TEAD-YAP block	MITF inh conf	AlphaScreen intf2	others
Cc1nnn(C23CC4CC(CC(CC(=O)Nc5ccc(F)cc5)(C4)C2)C3)n1	0.9	75.1*	0.4	-7.9	9.5	9.0
C(=N\c1nc2ccccc2s1)/Nc1nc2ccccc2s1	0.1	52.0*	-2.9	-3.0	11.9	15.8
CC1CCN(C(=O)COC(=O)c2cc(Cl)ccc2[N+](=O)[O-])CC1	0.1	5.0	2.8	-1.4	x	x
Fc1cccc(CN2CCN(Cc3cccc4ccccc34)CC2)c1	0.0	86.2*	-0.1	-2.6	4.9	19.0
Fc1cccc(F)c1CN1CCN(Cc2ccc3c(c2)OCO3)CC1	-0.2	59.2*	0.0	3.0	-9.3	-5.6
Cc1[nH]c(=O)[nH]c1C(=O)CCCCC(=O)OCC(=O)Nc1ccccc1C#N	-1.1	112.9*	-0.3	15.3	98.5*	75.8*
Cc1cc(C)c(C)c(S(=O)(=O)N2CCN(c3cccc(C(F)(F)F)c3)CC2)c1C	-0.1	63.3*	1.7	-2.9	4.4	17.4
Cc1cc2c(c(=O)[nH]1)C(=O)O/C2=C\c1ccc(C)o1	-0.7	54.9*	-0.6	-0.7	70.3*	6.6	AS interf DR=>6.86
O=C(COC(=O)c1cc(-c2ccco2)nc2ccccc12)NC1CC1	-0.1	50.9*	-1.9	7.5	39.7*	-2.8	AS interf DR=>6.94
CC(=O)c1ccc(OCCN2CCN(C)CC2)cc1	-0.3	66.5*	-0.8	-2.9	10.7	20.4
O=C(CNCc1ccc(F)cc1)Nc1ccccc1N1CCOCC1	0.0	63.1*	-0.9	-0.3	-1.3	8.5
COc1ccc(-c2nc(NCc3nc4ccccc4[nH]3)c3ncn(-c4ccsc4)c3n2)cc1	0.1	15.5	1.0	26.9	x	x
O=C(COC(=O)C1CCC(=O)N1)Nc1ccccc1Br (configuration not stated)	0.4	52.8*	0.6	-0.7	-2.8	0.5
COc1ccc(/C=C\c2nc(O)c([N+](=O)[O-])c(=O)[nH]2)cc1O	-0.1	-8.6	-0.8	1.3	x	x
COCCn1c(SCC(=O)Nc2ccccc2F)nc2cccnc21	0.0	-0.7	0.0	-16.0	x	x
CCOC(=O)c1[nH]c(C)c(CNc2ccccc2)c1C	-0.1	60.0*	-0.9	2.2	27.3	12.1
COc1ccc(CN2CCN(CC3CC=CCC3)CC2)c(OC)c1OC (configuration not stated)	-0.1	65.6*	1.1	12.1	-18.7	-2.4
CC(=O)NC(Nc1nnc(-c2ccccc2)s1)C(Cl)(Cl)Cl (configuration not stated)	0.1	-6.1	3.3	21.6	x	x
O=[N+]([O-])c1cccc(C2SCCN2S(=O)(=O)c2ccc3ccccc3c2)c1 (configuration not stated)	-0.1	4.7	-0.8	10.0	x	x
Cc1c(C(=O)N2CCN(c3ccc(-c4ccccn4)nn3)CC2)cnn1-c1ccccc1	-1.3	75.0*	1.0	-4.5	96.0*	100.6*
CCOc1ccccc1CN(CCc1ccc2c(c1)OCO2)Cc1cccnc1	0.4	78.1*	0.4	-7.0	4.9	10.9
Cc1cc(-n2c(SCC(=O)NCc3ccco3)nc3n[nH]c(C)c3c2=N)ccc1Cl	-0.1	0.8	4.9	2.0	x	x
COc1ccc(/C=N/Nc2ccc([N+](=O)[O-])cc2[N+](=O)[O-])c(O)c1	0.8	1.2	-0.5	12.6	x	x
CC1CN(Cc2ccccc2Cl)CC(C)O1 (configuration not stated)	0.5	80.3*	0.4	2.9	-2.0	6.5
CCN(CC)c1nc(Nc2ccccc2)nc(Nc2nc3ccccc3n2C)n1	0.5	4.5	-0.6	-2.5	x	x
SMILES	FBW7 activator	MITF primary	GPR151 ag	TEAD-YAP block	MITF inh conf	AlphaScreen intf2	others
CN(C)CCNCCCOc1ccccc1	0.3	55.7*	-1.6	11.0	4.7	16.4
COc1ccc(CCNCC(=O)Nc2ccccc2N2CCOCC2)cc1	-0.1	60.1*	0.7	-6.1	9.6	12.3
CC1CN(C2=NS(=O)(=O)c3ccccc32)CC(C)O1 (configuration not stated)	0.1	11.0	1.4	-1.7	x	x
O=C1CN(S(=O)(=O)c2ccc3ccccc3c2)c2ccccc2N1	0.1	5.6	-0.2	2.0	x	x
CC(NC(=O)CCc1nnc(CCC2CCCCC2)o1)c1ccncn1 (configuration not stated)	0.2	73.6*	-0.3	-7.2	-0.8	9.1
O=C(COC(=O)c1ccc(O)cc1)NC1CCCCC1	-0.1	58.5*	0.0	11.4	-2.5	4.7
CCOC(=O)c1c(C)c(C(=O)Nc2ccc(C(=O)OC)cc2)c(C)n1CC	-0.2	3.3	0.8	-4.5	x	x
N#Cc1c(C(F)(F)F)cc(-c2cccs2)nc1SCC(=O)O	-0.1	6.0	-0.4	9.3	x	x
O=C(NNC(=S)NCc1ccc(Cl)cc1)c1ccccn1	-0.8	112.2*	4.3	0.7	102.3*	100.2*
c1ccc(CN2CCN(Cc3ccc4c(c3)OCO4)CC2)nc1	0.0	62.8*	0.7	-0.4	-6.6	-1.0
COc1cccc(NC(=O)c2sc3ncn(CC(=O)N4CCCC(C)C4)c(=O)c3c2C)c1 (configuration not stated)	-0.7	17.1	0.3	-9.2	x	x
CC(C)(C)c1ccc(C(=O)N/C(=C/c2cccs2)C(=O)Nc2ccc(F)cc2)cc1	-0.1	4.2	-1.2	-5.1	x	x
CC1=C(C(=O)OC2CCCCCC2)C(c2ccccc2[N+](=O)[O-])CC(=O)N1 (configuration not stated)	0.1	8.9	-0.1	-1.5	x	x
CCc1ccc(CN2CCN(CC3CC=CCC3)CC2)cc1 (configuration not stated)	0.0	69.3*	-1.1	-7.7	-3.7	0.6
Cn1c(Sc2ccc([N+](=O)[O-])c3cnccc23)nnc1C(F)(F)F	-0.2	-11.8	1.2	-1.3	x	x
O=C1CC(c2ccccc2[N+](=O)[O-])c2ccc3ccccc3c2N1 (configuration not stated)	-0.1	-3.9	0.4	-1.7	x	x
O=C(O)c1ccccc1-c1cc(C(=O)O)c2cc(Br)ccc2n1	-0.1	1.1	-0.7	11.3	x	x
Cc1ccc(N2C(=O)NC(=O)/C(=C\c3cccc(O)c3)C2=O)cc1C	0.0	16.4	-0.2	0.9	x	x
Cc1c(-c2ccccc2)c(=O)oc2ccc(O)cc12	0.1	80.5*	-1.4	-2.5	10.2	10.2
COCCNCC(=O)Nc1ccccc1C(F)(F)F	0.0	41.6	0.8	1.5	x	x
Nc1ccc(C(=O)Nc2nc3ccc(C(=O)N4CCOCC4)cc3s2)cc1	0.0	-1.6	-1.3	7.5	x	x
Cc1nc(N2CCN(Cc3ccc4c(c3)OCO4)CC2)c2c(C)c(C)sc2n1	0.0	73.6*	2.8	14.7	7.2	6.6
CN(C)C(=O)N1CCN(S(=O)(=O)c2cccc([N+](=O)[O-])c2)CC1	-0.2	77.2*	-0.3	12.5	29.8*	-6.4	AS interf DR=>6.48
O=C(Cc1ccccc1F)Nc1nnc(-c2cccc([N+](=O)[O-])c2)o1	-0.8	5.3	1.5	3.8	x	x
O=C1CS(=O)(=O)C(c2ccccc2)N1c1ccccc1 (configuration not stated)	0.2	72.0*	3.1	-2.2	-1.6	-1.2
COc1ccc(C(c2nnnn2C(C)(C)C)N2CCCC2)cc1OC (configuration not stated)	1.4	15.4	0.1	-14.3	x	x
Clc1cccc(CN2CCN(CC3CC=CCC3)CC2)c1 (configuration not stated)	-0.1	31.9	0.7	-7.2	x	x
